These results are taken from PubChem BioAssay (Tox21).

A short description of assay [1]: qHTS assay to identify small molecule antagonists of the thyroid receptor (TR) signaling pathway - cell viability counter screen (AID 743064). Note: nearly all actives have a fitted effect of over 50% in size. The procedure, abridged:
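CellTiter-Fluor readout, 30 min at 37 °C/5% CO2, following 23.5 h incubation of GH3.TRE-Luc cells with test compound and 1 nM T3 (final).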
(In qHTS, concentration-response curves come from the screen itself.)

A short description of assay [2]: qHTS assay to identify small molecule antagonists of the thyroid receptor (TR) signaling pathway (AID 743065). Note: series mostly up to about 70 µM; nearly all actives have a fitted effect of over 55% in size. The procedure, abridged:
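GH3.TRE-Luc rat pituitary cells carrying two TR response elements driving luciferase were plated for 4 h, given compound plus 1 nM T3 (final), and incubated 23.5 h at 37 C. ONE-Glo luminescence measured reporter inhibition; CellTiter-Fluor fluorescence tracked cytotoxicity.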

Assay [3] relates to thyroid hormone receptor (rat, GH3 cells). Kind of assay: qHTS assay to identify small molecule agonists of the thyroid receptor (TR) signaling pathway (AID 743066; calls by dose curve).
Assay [4] has as its target Estrogen receptor (Homo sapiens) (UniProt P03372). The assay can be described thus: qHTS assay to identify small molecule antagonists of the estrogen receptor alpha (ER-alpha) signaling pathway (AID 743069; active = well fitted curve in the direction sought with a large enough effect in the signal ratio in the repeat runs, not every such curve was filed as active; the % refers to the signal ratio). The procedure, abridged:
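Estradiol-stimulated ER-alpha-UAS-bla HEK293 cells, 18 hr compound exposure at 37C. LiveBLAzer B/G substrate, 2 hr RT, fluorescence read.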

Assay [5] is described as follows: qHTS assay to identify small molecule antagonists of the estrogen receptor alpha (ER-alpha) signaling pathway - cell viability counter screen (AID 743074; calls by dose curve;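 note: HEK293 cells carrying ER-alpha-UAS-bla reporter stimulated with 17beta-estradiol; nearly all actives have a fitted effect of over 45% in size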).
Assay [6] addresses Estrogen receptor (Homo sapiens) (UniProt P03372). The assay can be described thus: qHTS assay to identify small molecule agonists of the estrogen receptor alpha (ER-alpha) signaling pathway (AID 743075; calls by dose curve;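 note: HEK293 GripTite cells with ER-alpha and UAS-driven beta-lactamase reporter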).
Assay [7] has the same target. Kind of assay: qHTS assay to identify small molecule agonists of the estrogen receptor alpha (ER-alpha) signaling pathway using the BG1 cell line (AID 743079). Note: nearly all actives have a fitted effect of over 20% in size.
Assay [8] is described as follows: qHTS assay to identify small molecule antagonists of the estrogen receptor alpha (ER-alpha) signaling pathway using the BG1 cell line (AID 743080; calls by dose curve;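 note: BG1 cells stimulated with 17beta-estradiol alongside compound; series mostly up to about 70 µM; nearly all actives have a fitted effect of over 25% in size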). The procedure, abridged:
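Seeding, 24 h rest, compound transfer from DMSO, 17beta-estradiol addition, 21.5 h incubation, CellTiter-Fluor (30 min, 37 C), then ONE-Glo (30 min, room temperature): this sequence was run on BG1-Luc-4E2 reporter cells.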

Assay [9] is described as follows: qHTS assay to identify small molecule antagonists of the estrogen receptor alpha (ER-alpha) signaling pathway using the BG1 cell line - cell viability counter screen (AID 743081).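 Note: compound given together with 17beta-estradiol as the ER stimulus; series mostly up to about 70 µM; nearly all actives have a fitted effect of over 45% in size.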
The next assay concerns the target Aromatase (Homo sapiens) (UniProt P11511). The assay can be described thus: qHTS assay to identify aromatase inhibitors (AID 743083). Note: series mostly up to about 70 µM; nearly all actives have a fitted effect of over 55% in size.
Assay [10] can be described thus: qHTS assay to identify aromatase inhibitors - cell viability counter screen (AID 743084).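 Note: cells stimulated with testosterone during compound exposure; nearly all actives have a fitted effect of over 55% in size.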
Assay [11] deals with Aryl hydrocarbon receptor (Homo sapiens) (UniProt P35869). Kind of assay: qHTS assay to identify small molecule that activate the aryl hydrocarbon receptor (AhR) signaling pathway (AID 743085).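 For activation: HG2L7.5c1 human HepG2 liver cells with stably integrated DRE-driven firefly reporter; series mostly up to about 70 µM.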 Note: nearly all actives have a fitted effect of over 15% in size. Note: potency is the fitted concentration of half-maximal effect. Put shortly:
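Stably transfected human liver carcinoma cells (HG2L7.5c1; 20 DRE-firefly luciferase) were incubated 5 h, dosed, and kept 24 h at 37C. Agonism was scored from increased luciferase luminescence.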

The target of assay [12] is Peroxisome proliferator-activated receptor gamma (Homo sapiens) (UniProt P37231). Kind of assay: qHTS assay to identify small molecule agonists of the peroxisome proliferator-activated receptor gamma (PPARg) signaling pathway (AID 743094; active = well fitted activation curve with a large enough effect in the signal ratio in the repeat runs, not every such curve was filed as active; the % refers to the signal ratio). The procedure, abridged:
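Quantitative HTS agonist mode: stable HEK293H line with UAS-beta-lactamase reporter under PPARg control, 17 h compound exposure at 37C, fluorescence after 1 h FRET substrate loading at room temperature.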

Assay [13] has the same target. The assay can be described thus: qHTS assay to identify small molecule antagonists of the peroxisome proliferator-activated receptor gamma (PPARg) signaling pathway (AID 743191; calls by dose curve; note: series mostly up to about 63 µM; nearly all actives have a fitted effect of over 30% in size). The procedure, abridged:
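GeneBLAzer PPARg UAS-bla HEK293H cells carrying a UAS-driven beta-lactamase reporter were plated at 3000 cells/well, preincubated 5 h at 37C, then given compound for 17 h at 37C; LiveBLAzer B/G FRET substrate was read after 1 h at room temperature.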

A short description of assay [14]: qHTS assay to identify small molecule antagonists of the peroxisome proliferator-activated receptor gamma (PPARg) signaling pathway - cell viability counter screen (AID 743194). Note: nearly all actives have a fitted effect of over 55% in size. Put shortly:
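PPARg-UAS-bla HEK293H cells were plated, rested 5 h at 37 C, then treated with compounds plus rosiglitazone (50 nM final) for 17 h at 37 C; viability was then read by CellTiter-Glo luminescence after 30 min at room temperature.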

The nature of assay [15]: qHTS assay for small molecule agonists of the antioxidant response element (ARE) signaling pathway - cell viability counter screen (AID 743203; calls by dose curve; note: nearly all actives have a fitted effect of over 55% in size). Put shortly:
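Seeded at 2,000 cells/well, ARE-bla HepG2 cells were incubated 5 hrs before compound addition. After 16 hrs of treatment at 37C with 5% CO2, CellTiter-Glo reagent was added and luminescence read 30 min later.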

The nature of assay [16]: qHTS assay for small molecule activators of the heat shock response signaling pathway - cell viability counter screen (AID 743209). Note: nearly all actives have a fitted effect of over 50% in size. The procedure, abridged:
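First, HSE-bla HeLa cells were seeded at 1500 cells/well and kept overnight at 37 C. Next, compounds were pinned in and incubated 5 h. After the FRET substrate step, CellTiter-Glo was added and luminescence read 30 min later.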

Assay [17] can be described thus: qHTS assay for small molecule activators of the heat shock response signaling pathway (AID 743210; active = well fitted activation curve with a large enough effect in the signal ratio in the repeat runs, with a control signal flat, not every such curve was filed as active; the % refers to the signal ratio;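 note: HeLa cells with beta-lactamase reporter driven by heat shock elements; series mostly up to about 63 µM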). The procedure, abridged:
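Reporter gene assay: HeLa cells stably bearing an HSE-bla construct, compound treatment 5 h at 37 C, LiveBLAzer substrate 2.5 h at RT, fluorescence intensity.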

A short description of assay [18]: qHTS assay to identify small molecule that activate the aryl hydrocarbon receptor (AhR) signaling pathway - cell viability counter screen (AID 743086).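 Note: HepG2 liver cells carrying the AhR DRE luciferase reporter; series mostly up to about 70 µM; nearly all actives have a fitted effect of over 45% in size.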 The procedure, abridged:
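HepG2-AhR-luc (HG2L7.5c1) cells, 4000/well, were preincubated 5 h at 37C, exposed to compound in qHTS format for 24 hr at 37C, then given CellTiter-Fluor for 30 min; viability was read as fluorescence in the reporter wells.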

A short description of assay [19]: qHTS assay for small molecule agonists of the antioxidant response element (ARE) signaling pathway (AID 743202; active = well fitted activation curve with a large enough effect in the signal ratio in the repeat runs, not every such curve was filed as active; the % refers to the signal ratio). The procedure, abridged: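 Compounds delivered in DMSO to ARE-bla HepG2 cells (2,000 cells/well, pre-incubated 5 h) and left 16 h at 37 C. LiveBLAzer B/G FRET substrate then added for 2 h at RT before fluorescence reading.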

Inconclusive results are not listed. The source made the active and inactive calls. Unless noted, calls come from the whole dose curve; as a rule, active = well fitted curve in the direction sought with a large enough effect in the repeat runs; inconclusive = weak or mixed curves; inactive = no such curve, though single readings can be large; an effect the other way counts as inactive or inconclusive.

Sequence of Peroxisome proliferator-activated receptor gamma (Homo sapiens) (P37231 whole entry, looked up): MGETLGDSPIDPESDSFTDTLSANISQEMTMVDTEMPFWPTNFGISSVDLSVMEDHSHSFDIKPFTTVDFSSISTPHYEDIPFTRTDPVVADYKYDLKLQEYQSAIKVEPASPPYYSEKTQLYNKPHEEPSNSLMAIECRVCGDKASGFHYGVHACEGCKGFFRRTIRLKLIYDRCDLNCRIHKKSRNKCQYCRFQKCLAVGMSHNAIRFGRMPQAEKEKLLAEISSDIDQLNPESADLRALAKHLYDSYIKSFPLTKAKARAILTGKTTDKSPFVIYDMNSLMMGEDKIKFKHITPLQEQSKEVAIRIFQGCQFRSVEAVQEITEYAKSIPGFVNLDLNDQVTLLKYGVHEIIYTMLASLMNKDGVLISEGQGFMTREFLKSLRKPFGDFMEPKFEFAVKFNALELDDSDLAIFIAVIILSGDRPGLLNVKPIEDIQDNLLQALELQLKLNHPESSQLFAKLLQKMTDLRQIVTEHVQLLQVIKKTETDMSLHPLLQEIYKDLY
Sequence of Estrogen receptor (Homo sapiens) (P03372 whole entry, looked up): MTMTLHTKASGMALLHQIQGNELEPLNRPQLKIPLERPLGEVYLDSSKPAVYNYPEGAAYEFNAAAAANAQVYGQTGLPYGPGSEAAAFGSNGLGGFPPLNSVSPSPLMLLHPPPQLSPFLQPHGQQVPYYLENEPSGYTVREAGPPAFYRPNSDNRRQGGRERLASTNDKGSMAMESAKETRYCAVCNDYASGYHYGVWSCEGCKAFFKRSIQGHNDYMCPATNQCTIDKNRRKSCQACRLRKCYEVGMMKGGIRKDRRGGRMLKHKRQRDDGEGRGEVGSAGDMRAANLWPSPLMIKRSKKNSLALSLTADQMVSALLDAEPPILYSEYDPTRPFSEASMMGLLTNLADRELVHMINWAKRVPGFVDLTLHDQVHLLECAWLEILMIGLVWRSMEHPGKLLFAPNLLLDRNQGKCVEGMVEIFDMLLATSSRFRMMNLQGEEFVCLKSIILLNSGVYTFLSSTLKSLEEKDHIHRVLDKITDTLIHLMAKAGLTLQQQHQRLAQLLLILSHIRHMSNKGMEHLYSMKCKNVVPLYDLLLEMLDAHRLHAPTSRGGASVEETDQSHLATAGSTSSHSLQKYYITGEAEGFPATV
Sequence of Aromatase (Homo sapiens) (P11511 whole entry, looked up): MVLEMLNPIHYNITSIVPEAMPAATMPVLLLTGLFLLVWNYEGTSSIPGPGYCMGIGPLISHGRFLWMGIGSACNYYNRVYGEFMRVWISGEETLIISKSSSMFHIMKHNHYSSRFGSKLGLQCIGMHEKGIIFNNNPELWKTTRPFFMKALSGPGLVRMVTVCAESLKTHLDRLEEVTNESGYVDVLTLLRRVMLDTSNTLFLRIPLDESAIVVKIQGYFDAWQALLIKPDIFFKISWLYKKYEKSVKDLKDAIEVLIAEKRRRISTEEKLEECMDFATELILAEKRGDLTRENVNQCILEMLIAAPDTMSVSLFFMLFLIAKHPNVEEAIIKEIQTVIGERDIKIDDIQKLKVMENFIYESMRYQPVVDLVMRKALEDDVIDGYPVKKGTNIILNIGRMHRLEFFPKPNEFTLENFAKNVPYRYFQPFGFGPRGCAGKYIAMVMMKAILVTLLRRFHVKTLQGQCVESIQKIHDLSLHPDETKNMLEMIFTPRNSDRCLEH
Sequence of Aryl hydrocarbon receptor (Homo sapiens) (P35869 whole entry, looked up): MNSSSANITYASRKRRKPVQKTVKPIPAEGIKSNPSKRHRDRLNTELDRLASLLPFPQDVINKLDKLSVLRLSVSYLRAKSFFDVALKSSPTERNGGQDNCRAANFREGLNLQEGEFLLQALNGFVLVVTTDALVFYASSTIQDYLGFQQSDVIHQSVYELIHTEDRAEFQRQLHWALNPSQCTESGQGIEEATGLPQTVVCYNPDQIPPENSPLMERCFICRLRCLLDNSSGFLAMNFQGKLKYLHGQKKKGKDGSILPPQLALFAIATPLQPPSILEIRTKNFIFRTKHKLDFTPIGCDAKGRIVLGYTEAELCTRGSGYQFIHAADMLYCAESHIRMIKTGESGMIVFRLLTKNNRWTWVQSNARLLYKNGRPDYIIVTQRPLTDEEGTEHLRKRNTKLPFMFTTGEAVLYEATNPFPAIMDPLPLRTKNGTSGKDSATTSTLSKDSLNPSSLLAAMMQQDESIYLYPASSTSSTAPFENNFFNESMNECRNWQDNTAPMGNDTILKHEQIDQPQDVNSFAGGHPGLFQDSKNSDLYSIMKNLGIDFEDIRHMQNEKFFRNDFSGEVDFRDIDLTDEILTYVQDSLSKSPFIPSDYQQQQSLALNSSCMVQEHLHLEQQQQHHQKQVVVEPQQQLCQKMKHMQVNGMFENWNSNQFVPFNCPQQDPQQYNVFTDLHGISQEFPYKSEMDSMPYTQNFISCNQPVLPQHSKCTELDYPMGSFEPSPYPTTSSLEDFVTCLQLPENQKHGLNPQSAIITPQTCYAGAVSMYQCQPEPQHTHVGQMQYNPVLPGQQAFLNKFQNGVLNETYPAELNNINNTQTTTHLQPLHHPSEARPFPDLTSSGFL

Consider `Nc1ccc2cc(S(=O)(=O)O)cc(O)c2c1`, for which the Potency result (in assay [1]; in assay [2]; in assay [7]; in assay [8]; with Aromatase (Homo sapiens); in [10]) was “inactive” throughout. Also, the Potency result in [13] is “inactive”. In addition, the compound was classed as inactive in [3], in [4], in assay [5], in [6], in assay [9] and in assay [12]. For the same compound, the compound was classed as inactive in assay [14], in [15], in assay [16] and in assay [17]. Further, the Potency in [11] is 27.1 µM (active).
In the case of `BrCCCCCBr`, the Potency entry (in assay [1]; in assay [2]; in assay [7]; in [8]; with Aromatase (Homo sapiens); in assay [10]) was “inactive” in each case. For the same compound, the Potency result in assay [11], in assay [18] and in [19] was “inactive” each time. The compound was called inactive in assay [3], in assay [4], in assay [6], in assay [9], in [12] and in assay [14]. Further, the compound was classed as inactive in assay [15], in [16] and in assay [17].
Regarding `C=C(C)C(=O)OCc1ccccc1`, the Potency result (in [1]; in assay [2]; in assay [7]; in [8]; with Aromatase (Homo sapiens); in assay [11]) was “inactive” each time. Further, the Potency result in assay [18] and in [13] was “inactive” throughout. Besides, the call in assay [3], in [4], in assay [5], in assay [6], in assay [9] and in assay [12] was inactive. In addition, the call in assay [14], in [15] and in assay [16] was inactive.
On to `O=C(CCNNC(=O)c1ccncc1)NCc1ccccc1`, for which the Potency result (in assay [1]; in assay [2]; in assay [7]; in [8]; with Aromatase (Homo sapiens); in assay [10]) was “inactive” each time. The Potency result in assay [18] and in assay [19] was “inactive” in each case. Further, the outcome in [3], in [4], in [5], in assay [6], in assay [9] and in assay [14] was inactive. Besides, the compound was classed as inactive in [15] and in [16].
Take `O=S(=O)(O)c1ccc2cc(O)c(S(=O)(=O)O)cc2c1`: the Potency result (in [1]; in [2]; in assay [7]; in assay [8]; with Aromatase (Homo sapiens); in assay [10]) was “inactive” each time. Besides, the Potency result in assay [11], in assay [18], in [13] and in [19] was “inactive” throughout. Also, the result in assay [3], in assay [4], in assay [6], in assay [9], in assay [12] and in assay [15] was inactive. Moreover, the compound was classed as inactive in [16].
`Cc1ccsc1/C=C/C1=NCCCN1C`: the Potency result (in assay [1]; in assay [2]; in [7]; in assay [8]; in the assay with Aromatase (Homo sapiens); in assay [10]) was “inactive” each time. Moreover, the Potency entry in assay [11] and in assay [19] was “inactive” each time. Besides, the result in [3], in assay [4], in assay [5], in [6], in [9] and in assay [12] was inactive. Further, the outcome in [14], in [15], in assay [16] and in assay [17] was inactive.
As for `CNC(=O)[C@H]1O[C@@H](n2cnc3c(NCc4cc(Cl)ccc4OCc4cc(C)no4)ncnc32)[C@H](O)[C@@H]1N`, the Potency result (in assay [1]; in [2]; in assay [7]; in assay [8]; in the assay with Aromatase (Homo sapiens); in assay [10]) was “inactive” each time. The Potency result in [11], in assay [13] and in assay [19] was “inactive” in each case. For the same compound, the result in [3], in [4], in [6], in assay [9], in [12] and in assay [16] was inactive. Further, the outcome in assay [17] was inactive.
Turning to `c1ccc2nccnc2c1`, the Potency result (in assay [1]; in [2]; in [7]; in [8]; with Aromatase (Homo sapiens); in [10]) was “inactive” in each case. Also, the Potency entry in [11], in [13] and in assay [19] was “inactive” throughout. Further, the outcome in assay [3], in [4], in [6], in assay [9], in assay [12] and in assay [14] was inactive. In addition, the outcome in [15], in assay [16] and in [17] was inactive.
